PubChem BioAssay AID651650 (Sanford-Burnham Center for Chemical Genomics, 2012)

Each molecule was assayed against Neuropilin-1 (Homo sapiens) (UniProt O14786) (assay: NRP-1 b1b2 CendR peptide binding inhibitors, dose response, biochemical, FP and AlphaScreen panel (AID 651650)). Details: NRP-1 b1b2 / RPARPAR peptide binding, FP or AlphaScreen; run 1, at 100 µM (top of the series).
Neuropilin-1 (Homo sapiens), sequence (O14786 whole entry, looked up): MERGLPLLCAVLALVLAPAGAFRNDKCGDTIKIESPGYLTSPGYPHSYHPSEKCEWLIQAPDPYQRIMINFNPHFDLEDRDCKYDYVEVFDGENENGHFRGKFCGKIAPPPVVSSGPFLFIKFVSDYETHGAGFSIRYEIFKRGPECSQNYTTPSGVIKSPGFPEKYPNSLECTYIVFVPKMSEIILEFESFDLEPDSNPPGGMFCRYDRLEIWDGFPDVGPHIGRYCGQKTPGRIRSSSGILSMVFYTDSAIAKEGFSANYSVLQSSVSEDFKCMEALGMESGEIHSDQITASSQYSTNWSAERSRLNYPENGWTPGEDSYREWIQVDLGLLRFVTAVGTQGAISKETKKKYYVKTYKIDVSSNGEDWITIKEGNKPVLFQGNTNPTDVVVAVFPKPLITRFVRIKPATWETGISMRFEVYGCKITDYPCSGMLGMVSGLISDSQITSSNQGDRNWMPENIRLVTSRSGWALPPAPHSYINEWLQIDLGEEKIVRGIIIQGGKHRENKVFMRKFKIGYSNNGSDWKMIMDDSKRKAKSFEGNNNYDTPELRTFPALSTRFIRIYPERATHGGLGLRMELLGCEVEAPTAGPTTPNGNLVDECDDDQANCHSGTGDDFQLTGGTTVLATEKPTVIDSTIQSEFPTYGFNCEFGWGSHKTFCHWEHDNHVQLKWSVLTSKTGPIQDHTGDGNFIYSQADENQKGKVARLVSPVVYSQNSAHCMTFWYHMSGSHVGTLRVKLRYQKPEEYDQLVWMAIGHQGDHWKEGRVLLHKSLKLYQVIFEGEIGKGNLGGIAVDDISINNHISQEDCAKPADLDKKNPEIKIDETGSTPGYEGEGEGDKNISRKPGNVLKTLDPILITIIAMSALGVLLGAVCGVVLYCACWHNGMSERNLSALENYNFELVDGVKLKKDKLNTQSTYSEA

| SMILES | inhibition [%] |
| --- | --- |
| Cc1cnc(C(=O)OCC(=O)Nc2sc3c(c2C#N)CCC3)cn1 | 44.2 |
| O=C(OCn1nnc2ccccc2c1=O)c1ccc(Br)o1 | 25.4 |
| CSCCC(NC(=O)c1ccc(Cl)cc1Cl)C(=O)NCC(c1cccs1)N(C)C (stereo not drawn) | 31.9 |
| COc1ccc(Cl)cc1S(=O)(=O)N1CCN(CC(=O)C(C)(C)C)CC1 | -4.16 |
| Cc1ccccc1-n1ncc2c1CC(C)(C)CC2NC(=O)c1ccncc1 (stereo not drawn) | 28.1 |
| O=C(Cc1ccccc1Cl)N1CCOCC1 | 25.2 |
| CCCc1c(C)nc(N2CCN(c3ccccc3OC)CC2)[nH]c1=O | 37.3 |
| CCOC(=O)C1CCN(S(=O)(=O)c2ccc3c(c2)CCN3C(=O)C2CCC2)CC1 | 6.43 |
| C=CCNC(=O)c1onc(CSc2ccc(F)c(F)c2)c1C(=O)NCC=C | 38.7 |
| Cc1nnc(SC(C)C(=O)Nc2ccc(S(=O)(=O)NC3CCCCC3)cc2)s1 (stereo not drawn) | 21.8 |
| O=C(Nc1ccc(N2CCOCC2)cc1)c1cc(-n2cnnc2)ccc1Cl | 55 |
| COc1ccc(C(=O)COC(=O)C(CCSC)NS(=O)(=O)c2ccc(Cl)cc2)cc1 (stereo not drawn) | -2.36 |
| Cc1nc(Nc2ccc(S(N)(=O)=O)cc2)oc1C | 60.3 |
| Cc1cc(=O)n2nc(N3CCCC(C(=O)N4CCOCC4)C3)sc2n1 (stereo not drawn) | 17 |
| CCn1c(N)c(C(=O)NCc2cccnc2)sc1=S | 100 |
| C=CCC1(CC=C)CCCN1C(=O)c1cc(COc2cccc(OC)c2)on1 | 39.2 |
| CC(C)(C)C(=O)COC(=O)c1cc(-c2ccncc2)nc2ccccc12 | 19.4 |
| O=C(Nc1ccccc1N1CCOCC1)c1ccc(N2CCCC2=O)cc1 | 46.3 |
